Records with an inconclusive call do not appear. Active and inactive are the calls of the source. Unless noted, calls come from the whole dose curve; as a rule, active = well fitted curve in the direction sought with a large enough effect in the repeat runs; inconclusive = weak or mixed curves; inactive = no such curve, though single readings can be large; an effect the other way counts as inactive or inconclusive.
Tests used:
[1] = biological target: Retinoic acid receptor RXR-alpha (Homo sapiens) (UniProt P19793); assay: qHTS assay to identify small molecule agonists of the RXR signaling pathway (AID 1159527; calls by dose curve; note: nearly all actives have a fitted effect of over 35% in size)
Method in brief: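 Compounds in DMSO were added to RXR-alpha-UAS-bla HEK 293T cells kept in 2% charcoal-stripped serum, and incubated 16 hr at 37 C with 5% CO2. Reporter signal came from a 2 hr B/G FRET substrate step.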

[2] = qHTS assay to identify small molecule antagonists of the retinoid acid receptor (RAR) signaling pathway - cell viability counter screen (AID 1159551); note: nearly all actives have a fitted effect of over 35% in size
Method in brief: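 Luminescent ATP quantitation (CellTiter-Glo) gave cell viability in C3RL4 cells exposed to test chemicals for 6 h at 37 C alongside 1 uM final retinol.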

[3] = qHTS assay to identify small molecule antagonists of the retinoic acid receptor (RAR) signaling pathway (AID 1159552; note: nearly all actives have a fitted effect of over 50% in size)
Method in brief: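 Antagonism of retinol-induced RARE reporter activity was measured in C3RL4 cells. Exposure to compounds and 1 uM final retinol lasted 6 hr at 37 C, with luminescence as endpoint.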

[4] = qHTS assay to identify small molecule agonists of the retinoic acid receptor (RAR) signaling pathway (AID 1159553)
Method in brief: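 Luminescence from a RARE-driven luciferase reporter in C3RL4 cells served as the read-out, measured after 30 min with detection reagent at room temperature. Compounds in DMSO were applied for 6 hr at 37 C following overnight seeding.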

[5] = qHTS assay to identify small molecule antagonists of the estrogen related receptor (ERR) signaling pathway from Tox21 library - cell viability counter screen (AID 1224834); note: nearly all actives have a fitted effect of over 30% in size
Method in brief: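 Fluorescence from CellTiter-Fluor gives the viability read-out, taken 30 min after reagent addition. Before that, ERR cells seeded 6 h earlier were incubated with compounds for 17.5 h at 37 C.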

[6] = biological target: Luciferin 4-monooxygenase (Photinus pyralis) (UniProt P08659); assay: qHTS assay to identify small molecule inhibitors of firefly luciferase (AID 1224835); note: series mostly up to about 120 µM; nearly all actives have a fitted effect of over 25% in size
Method in brief: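 Inhibition of purified Photinus luciferase is measured by luminescence. Substrate levels (D-luciferin, ATP) sit at their KM values. Each compound is tested in a concentration series.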

[7] = qHTS assay to identify small molecule agonists of the constitutive androstane receptor (CAR) signaling pathway - cell viability counter screen (AID 1224836); note: series mostly up to about 92 µM; nearly all actives have a fitted effect of over 45% in size
Method in brief: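 Double-stable HepG2 hepatoma cells (hCAR plus CYP2B6-2.2kb) are treated for 23 h at 37 C with test compounds in 15-point concentration series. PK11195 at 0.75 uM final is co-added. Cell viability is quantified by CellTiter-Fluor.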

[8] = qHTS assay to identify small molecule antagonists of the constitutive androstane receptor (CAR) signaling pathway - cell viability counter screen (AID 1224837); note: series mostly up to about 92 µM; nearly all actives have a fitted effect of over 45% in size
Method in brief: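 HepG2-CYP2B6-hCAR cells, 2500/well, 4 hr pre-incubation; compound titration, 15 conc.; CITCO 50 nM final; 23 hr, 37 C/5% CO2; CellTiter-Fluor, fluorescence intensity.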

[9] = biological target: Nuclear receptor subfamily 1 group I member 3 (Homo sapiens) (UniProt Q14994); assay: qHTS assay to identify small molecule antagonists of the constitutive androstane receptor (CAR) signaling pathway (AID 1224838);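 note: HepG2 cells stably expressing hCAR with CYP2B6 luciferase reporter stimulated by CITCO; nearly all actives have a fitted effect of over 40% in size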
Method in brief: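 HepG2-CYP2B6-hCAR cells; 4 h pre-incubation; cpd (15 conc) + CITCO 50 nM final; 24 h, 37 C/5% CO2; ONE-Glo, luminescence.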

[10] = biological target: Nuclear receptor subfamily 1 group I member 3 (Homo sapiens) (UniProt Q14994); assay: qHTS assay to identify small molecule agonists of the constitutive androstane receptor (CAR) signaling pathway (AID 1224839);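 note: HepG2 cells stably carrying human CAR and a CYP2B6 luciferase reporter; series mostly up to about 92 µM; nearly all actives have a fitted effect of over 15% in size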
Method in brief: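 Readout: firefly luciferase luminescence via ONE-Glo. System: HepG2 double-stable for hCAR and CYP2B6-2.2kb. Conditions: 15-point compound titration, PK11195 at 0.75 uM final, 24 h incubation.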

[11] = qHTS assay to identify small molecule antagonists of the estrogen related receptor signaling pathway with the pleiotropic PPARgamma coactivator (PGC) from Tox21 10K library - cell viability counter screen (AID 1224840; active = well fitted cell-killing curve with a large enough effect in the repeat runs, not every such curve was filed as active; note: nearly all actives have a fitted effect of over 40% in size)
Method in brief: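 PGC/ERR cells, 2,000/well; 6 h pre-incubation 37 C/5% CO2; cpd in DMSO via pin tool; 17.5 h 37 C; CellTiter-Fluor, 30 min; fluorescence.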

[12] = biological target: Thyrotropin receptor (Homo sapiens) (UniProt P16473); assay: qHTS assay to identify small molecule agonists of the thyroid stimulating hormone receptor (TSHR) signaling pathway (AID 1224843; calls by dose curve; note: nearly all actives have a fitted effect of over 45% in size)
Method in brief: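 Screening of the Tox21 10K collection used HEK293 cells engineered with TSHR at 800 cells per well. After a 30-min room-temperature compound exposure, HTRF cAMP reagents were added and fluorescence recorded 1 h later.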

[13] = qHTS assay to identify small molecule agonists of the hypoxia (HIF-1) signaling pathway - cell viability counter screen (AID 1224844; calls by dose curve; note: nearly all actives have a fitted effect of over 50% in size)
Method in brief: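 ME-180 HRE-bla cells, 2,000/well, 0.5% dialyzed FBS; 5 hr settle, 17 hr compound at 37C/5% CO2; CCF4-AM reporter read first, then CellTiter-Glo luminescence after 30 min RT.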

[14] = qHTS assay to identify small molecule agonists of H2AX (AID 1224845; active = well fitted activation curve with a large enough effect in the signal ratio in the repeat runs, not every such curve was filed as active; the % refers to the signal ratio)
Method in brief: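 Phospho-H2AX Ser139 measured by HTRF (ex 320 nm; em 665 and 620 nm) after 24 hr antibody incubation. Compounds, 15 concentrations, 0.76% DMSO, were applied to CHO-K1 cells for 3hr at 37C before lysis.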

[15] = qHTS assay to identify small molecule agonists of H2AX - cell viability counter screen (AID 1224847; calls by dose curve;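 note: wild-type CHO-K1 cells; top concentration of the series differs between compounds; nearly all actives have a fitted effect of over 30% in size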)
Method in brief: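 For this counter screen, overnight-attached CHO-K1 cells received test compounds (15 concentrations, 0.76% DMSO final); 3 hr later at 37C, CellTiter-Glo reagent was added and luminescence recorded after 30 min at room temperature.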

[16] = qHTS assay to identify small molecule agonists of the hypoxia (HIF-1) signaling pathway (AID 1224846; active = well fitted activation curve with a large enough effect in the signal ratio in the repeat runs, not every such curve was filed as active; the % refers to the signal ratio)
Method in brief: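 Cell line: CellSensor HRE-bla ME-180; 2,000 cells/well; 0.5% dialyzed FBS; 5 h preincubation; DMSO compound pin transfer; 17 h, 37C, 5% CO2; CCF4-AM added; bla FRET signal scored for activation.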

Measured: Potency

Sequence of Luciferin 4-monooxygenase (Photinus pyralis) (P08659 whole entry, looked up): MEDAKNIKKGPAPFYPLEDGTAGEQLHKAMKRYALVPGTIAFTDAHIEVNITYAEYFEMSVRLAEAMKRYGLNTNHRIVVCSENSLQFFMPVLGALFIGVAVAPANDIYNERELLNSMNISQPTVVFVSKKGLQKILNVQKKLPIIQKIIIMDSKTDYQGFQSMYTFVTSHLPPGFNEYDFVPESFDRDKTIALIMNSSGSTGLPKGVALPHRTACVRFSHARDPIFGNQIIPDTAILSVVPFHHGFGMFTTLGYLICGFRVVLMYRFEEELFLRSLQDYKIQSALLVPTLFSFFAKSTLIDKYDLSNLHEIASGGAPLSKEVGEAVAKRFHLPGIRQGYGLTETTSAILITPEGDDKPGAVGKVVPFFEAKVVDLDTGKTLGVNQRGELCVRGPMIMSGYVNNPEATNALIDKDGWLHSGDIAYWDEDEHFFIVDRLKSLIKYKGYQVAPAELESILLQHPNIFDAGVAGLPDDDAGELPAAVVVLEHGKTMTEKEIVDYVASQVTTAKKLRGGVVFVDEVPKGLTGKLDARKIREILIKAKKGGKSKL
Sequence of Retinoic acid receptor RXR-alpha (Homo sapiens) (P19793 whole entry, looked up): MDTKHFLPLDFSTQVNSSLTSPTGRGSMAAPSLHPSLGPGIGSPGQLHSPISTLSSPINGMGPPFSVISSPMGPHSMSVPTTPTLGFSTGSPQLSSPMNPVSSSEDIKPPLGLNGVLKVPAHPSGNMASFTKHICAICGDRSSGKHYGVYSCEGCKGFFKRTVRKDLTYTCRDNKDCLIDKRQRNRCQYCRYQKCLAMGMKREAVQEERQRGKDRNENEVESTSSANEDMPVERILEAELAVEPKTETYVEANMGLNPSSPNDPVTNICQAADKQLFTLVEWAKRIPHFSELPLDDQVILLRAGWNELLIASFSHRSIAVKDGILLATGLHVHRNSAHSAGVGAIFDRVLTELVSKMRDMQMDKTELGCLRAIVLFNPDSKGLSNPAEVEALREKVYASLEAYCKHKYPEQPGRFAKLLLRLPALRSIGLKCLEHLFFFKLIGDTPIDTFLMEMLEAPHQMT
Sequence of Nuclear receptor subfamily 1 group I member 3 (Homo sapiens) (Q14994 whole entry, looked up): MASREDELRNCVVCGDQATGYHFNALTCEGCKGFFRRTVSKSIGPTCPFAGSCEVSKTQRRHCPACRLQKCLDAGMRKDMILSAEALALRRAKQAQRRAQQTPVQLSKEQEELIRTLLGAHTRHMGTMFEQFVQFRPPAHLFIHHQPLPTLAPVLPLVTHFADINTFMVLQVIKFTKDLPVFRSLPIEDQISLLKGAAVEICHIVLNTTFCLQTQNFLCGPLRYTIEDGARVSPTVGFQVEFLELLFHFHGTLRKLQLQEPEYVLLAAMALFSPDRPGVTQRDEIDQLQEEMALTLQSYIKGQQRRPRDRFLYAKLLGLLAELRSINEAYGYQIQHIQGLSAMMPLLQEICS
Sequence of Thyrotropin receptor (Homo sapiens) (P16473 whole entry, looked up): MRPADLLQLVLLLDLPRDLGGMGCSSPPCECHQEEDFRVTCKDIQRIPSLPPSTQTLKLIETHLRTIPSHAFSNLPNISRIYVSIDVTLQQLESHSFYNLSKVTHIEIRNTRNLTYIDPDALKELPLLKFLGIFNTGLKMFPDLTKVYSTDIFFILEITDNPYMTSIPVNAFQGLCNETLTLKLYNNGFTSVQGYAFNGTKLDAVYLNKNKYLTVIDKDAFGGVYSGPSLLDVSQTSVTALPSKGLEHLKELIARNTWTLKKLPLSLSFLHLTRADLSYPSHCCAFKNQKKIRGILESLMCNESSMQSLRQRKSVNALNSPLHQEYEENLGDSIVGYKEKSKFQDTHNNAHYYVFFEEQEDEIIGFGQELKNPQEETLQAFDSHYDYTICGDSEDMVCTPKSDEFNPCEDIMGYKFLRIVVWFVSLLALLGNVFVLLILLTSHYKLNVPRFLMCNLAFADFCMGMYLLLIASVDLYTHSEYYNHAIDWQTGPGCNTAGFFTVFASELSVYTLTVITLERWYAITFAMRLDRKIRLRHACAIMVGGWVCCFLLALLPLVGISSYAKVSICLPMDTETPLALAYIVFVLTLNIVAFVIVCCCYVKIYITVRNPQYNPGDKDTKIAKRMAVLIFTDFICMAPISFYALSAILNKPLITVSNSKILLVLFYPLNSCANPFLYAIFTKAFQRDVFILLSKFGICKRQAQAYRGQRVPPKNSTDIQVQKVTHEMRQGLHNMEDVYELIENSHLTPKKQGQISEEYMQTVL

Cc1cc(-c2ccccc2)nnc1NCCN1CCOCC1
not listed: [16]
inactive: all other assays above

CO[Si](CCCn1c(=O)n(CCC[Si](OC)(OC)OC)c(=O)n(CCC[Si](OC)(OC)OC)c1=O)(OC)OC
not listed: [14]
inactive: all other assays above

COC(=O)c1cccc(Cl)c1
not listed: [14]
inactive: all other assays above

C=C(C)[C@@H]1CC=C(C)C(=O)C1
not listed: [3] | [4] | [5] | [9] | [10] | [14]
inactive: all other assays above

C=CC(=O)OCC1CCCO1 (centres undefined)
not listed: [14] | [15]
inactive: all other assays above

COS(=O)(=O)O
inactive: all assays above

CCCC(=O)OC/C=C(\C)CCC=C(C)C
inactive: all assays above

CCOc1cccc(N)c1
not listed: [9] | [15]
inactive: all other assays above

CC1=NN(c2ccc(S(=O)(=O)O)cc2)C(=O)C1
not listed: [9] | [14]
inactive: all other assays above

Source: PubChem BioAssay (Tox21)
